High-throughput results as filed in PubChem.
AMA1-RON2 inh = qHTS for Inhibitors of AMA1-RON; Towards Development of Antimalarial Drug Lead: Primary Screen; Plasmodium falciparum AMA1 (3D7) - RON2 peptide interaction; actives 0.2% (n = 360,000); Potency, µM (doses to about 58.2 µM), most hits filed as inhibitors; AID 720542, 2013; AlphaScreen AMA1-biotinylated RON2 peptide binding; also: nearly all actives have a fitted effect of over 45% in size
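AMA1 (3D7) with his tag at 25 nM final met compounds first, then biotinylated RON2 peptide at 25 nM; detection used donor plus acceptor beads, 10 µg/mL apiece, read by AlphaScreen after 30 min at room temperature.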
Pf growth 48h = Primary qHTS for delayed death inhibitors of the malarial parasite plastid, 48 hour incubation; P. falciparum luciferase growth in erythrocytes, 48 h; Potency, µM (doses to about 28.7 µM), actives largely listed as inhibitors; actives 5.9% (n = 310,000)
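First compound was added to culture medium, then infected red cells at 0.1% parasitemia and 2% hematocrit (final). After incubation at 37 C under 5% CO2, luciferase detection reagent was dispensed and light output recorded.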
HCV inh = qHTS Assay for Inhibitors of Hepatitis C Virus (HCV); Huh7.5.1 HCVcc-Cre infection, luciferase reporter, 44 h; Potency, µM (titrated, usually from 41.8 µM), hits mostly inhibitors; actives 3.4% (n = 340,000); AID 651820, 2012
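Seed cells (1,000/well) for 4 h; treat with compound and infect with HCVcc-Cre, moi about 0.5. Incubate 44 h, then detect luciferase activity.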
Pf growth 96h = Primary qHTS for delayed death inhibitors of the malarial parasite plastid, 96 hour incubation | P. falciparum luciferase reporter growth, 96 h | actives 6.9% (n = 320,000) | AID 504834, 2011 | Potency, µM (highest dose often 28.7 µM), hits mostly inhibitors
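Erythrocytes infected with luciferase-expressing P. falciparum were dispensed at 2% hematocrit and 0.05% parasitemia (final), then incubated with compounds 96 hours at 37 C in 5% CO2. Luminescence after detection reagent addition reported growth.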
Of the large screens only hits and unclear results are named; the others gave an inactive call. Shown are actives, neighbours in structure and some others; about 11% of the full set was active somewhere. Calls follow the shape of the dose curve; as a rule, active = well fitted curve in the direction sought with a large enough effect; inconclusive = small, poorly fitted or top-dose-only effect, or another doubt; inactive = no such curve, though single readings can be large; an effect the other way counts as inactive or inconclusive.

Cc1ccc(C(=O)OCCc2sc[n+](Cc3ccccc3)c2C)cc1	Pf growth 48h 1.47µM, Pf growth 96h 1.04µM
COc1cccc(N(C(=O)Cn2nnc(-c3ccc(C)cc3)n2)C(C(=O)NC(C)(C)C)c2c[nH]c3ccccc23)c1 (stereo not given)	AMA1-RON2 inh inconclusive, Pf growth 48h 12µM, HCV inh inconclusive, Pf growth 96h 2.3µM
N#CC1=C(N)C(C#N)(C#N)C(c2ccncc2)C2CN(C(=O)OCc3ccccc3)CC=C12 (stereo not given)	Pf growth 48h inconclusive
Cc1cccc(C(=O)NCC(=O)N2CCN(S(=O)(=O)c3cc(C)ccc3C)CC2)c1	Pf growth 48h inconclusive, Pf growth 96h inconclusive
Cc1ccc(C)c(C(=O)Cn2ncc(Cl)c(Cl)c2=O)c1	Pf growth 48h inconclusive, HCV inh 10µM (no result: Pf growth 96h)
CCN(CC)c1ccc(/C=c2\sc3nc4ccccc4n3c2=O)c(O)c1	Pf growth 48h 8.3µM, HCV inh inconclusive, Pf growth 96h 10µM
Nc1nc(-c2ccc(Cl)cc2)nn1C(=O)c1cccs1	Pf growth 96h 13.1µM
CCOC(=O)c1nc(Nc2ccc(Nc3ccccc3)cc2)c2ccccc2n1	AMA1-RON2 inh inconclusive, Pf growth 48h inconclusive, HCV inh 11µM, Pf growth 96h inconclusive
CCOC(=O)N1CC=C2C(C#N)=C(N)C(C#N)(C#N)[C@H](c3ccc(OC(C)C)c(OCC)c3)[C@H]2C1	Pf growth 48h 5.22µM, HCV inh inconclusive
CN(Cc1ccccc1)C(=O)c1csc([C@H]2C[C@H](O)[C@@H](CO)O2)n1	none (no result: Pf growth 48h, HCV inh, Pf growth 96h)
O=C(C1CC(=O)N(c2ccccc2)C1)N1CCN(c2ccccc2)CC1 (stereo not given)	none
C[C@H]1CCC[C@H](O)CCCCCc2cc(O)cc(O)c2C(=O)O1	Pf growth 48h inconclusive, Pf growth 96h 12µM
C[C@@H]1CC=C[C@H]2[C@H]1C(=O)N(Cc1ccccc1)[C@H]2c1ccc2ccccc2c1	Pf growth 48h 10µM, Pf growth 96h 3.7µM
CC(NC(=S)Nc1ccc(OC(F)F)c(Cl)c1)C(C)(C)C (stereo not given)	Pf growth 48h inconclusive, HCV inh 11µM, Pf growth 96h inconclusive
Cc1ccc(CNc2ccccc2C(=O)O)s1	none
O=C1C(c2ccc(F)cc2)N(CC2COc3ccccc3O2)C(=O)CN1C1CCCCC1 (stereo not given)	Pf growth 48h 2.3µM, Pf growth 96h inconclusive
FC(F)(F)C(F)(F)C(F)(F)C(F)(F)C(F)(F)F	Pf growth 96h inconclusive (no result: AMA1-RON2 inh, HCV inh)
O=C(N/N=C/c1ccc([N+](=O)[O-])o1)c1cc(-c2ccncc2)nc2ccccc12	Pf growth 48h inconclusive, HCV inh 10µM, Pf growth 96h 0.93µM
Cc1ccc(C(=O)Nc2cc(Cl)ccc2-n2cncn2)s1	HCV inh inconclusive
CC(=O)O[C@]1(C(C)=O)CC[C@H]2[C@@H]3C=C(C)C4=CC(=O)CC[C@@H]4[C@H]3CC[C@@]21C	Pf growth 48h 13µM, Pf growth 96h inconclusive
O=C(N/N=C/c1ccc([N+](=O)[O-])o1)c1cn(-c2ccccc2)nc1-c1ccc(Cl)cc1	Pf growth 48h 4.7µM, HCV inh inconclusive, Pf growth 96h inconclusive
O=C(CN1C(=O)NC2(CCCC2)C1=O)OCc1c(F)cccc1Cl	none
COc1cccc(C(=O)NC(Cc2ccccc2)c2ccc3c(c2)OCCCO3)c1 (stereo not given)	HCV inh inconclusive, Pf growth 96h 3.3µM (no result: Pf growth 48h)
N=c1c(C(=O)NC2CCCC2)cc2c(=O)n3ccccc3nc2n1Cc1ccccc1	Pf growth 48h inconclusive, HCV inh inconclusive, Pf growth 96h inconclusive
CCOC(=O)c1c(C)[nH]c(C)c1C(=O)COC(=O)c1ccc(Cl)nc1	none (no result: Pf growth 48h, Pf growth 96h)
Nc1nc(CSc2nnnn2-c2ccccc2)nc(N2CCCc3ccccc32)n1	Pf growth 48h 10.4µM, HCV inh 11.2µM (no result: Pf growth 96h)
CCC12CN(S(=O)(=O)c3ccc(C)cc3)CC(CC)(CN(S(=O)(=O)c3ccc(C)cc3)C1)C2=O	Pf growth 96h 2.3µM (no result: Pf growth 48h)
CCN(C(=O)c1ccco1)c1nnc(-c2cccnc2)s1	Pf growth 96h inconclusive
CN(Cc1ccccc1)c1nc(-c2cccc([N+](=O)[O-])c2)nc2ccccc12	Pf growth 48h inconclusive, HCV inh inconclusive
CCOC(=O)C1CCCN(C(=O)CN2C(=O)/C(=C/c3ccc(OC)cc3)Oc3ccccc32)C1 (stereo not given)	Pf growth 48h inconclusive, HCV inh inconclusive
COc1ccc(CC(N)c2csc(Nc3nc(C)cnc3C)n2)cc1 (stereo not given)	none (no result: Pf growth 48h, HCV inh, Pf growth 96h)
CN(C)CC/C=C1\c2cc(F)ccc2CSc2ccccc21	Pf growth 48h 13µM, HCV inh inconclusive, Pf growth 96h inconclusive
Cc1cccc(NC(=O)C2(c3cccs3)CCOCC2)n1	none
O=C(N/N=C/c1ccc(O)cc1)/C(=C/c1ccccc1)CCO	Pf growth 48h 13µM, Pf growth 96h inconclusive
O=C(NCc1nc2ccccc2[nH]1)C1=C[C@@H](c2ccccc2)C[C@@H](OCc2ccc(CO)cc2)O1	Pf growth 48h inconclusive, HCV inh inconclusive
COc1cc(NCCC(=O)c2cccs2)c(OC)cc1Cl	AMA1-RON2 inh 14.1µM
Cc1nnc2sc(SCC(=O)Nc3cccc(Cl)c3)nn2c1=O	Pf growth 96h inconclusive
Cc1cc(C(F)F)n2nc(C(=O)Nc3sc4c(c3C(N)=O)CCC4)nc2n1	Pf growth 48h inconclusive, HCV inh inconclusive, Pf growth 96h 4.15µM
O=C(COC(=O)C1CC1)Nc1ccc(Cl)cn1	none
CC(C)Cc1nc(N2CCN(C(=O)c3ccccc3)CC2)c(C#N)c2c1CCC2	Pf growth 48h inconclusive, HCV inh 11µM, Pf growth 96h inconclusive
N#Cc1ccc(-c2csc(N3CCC(C(N)=O)CC3)n2)cc1	none (no result: AMA1-RON2 inh, HCV inh)
O=C(Nc1ccc(N2CCOCC2)cc1)c1c(F)cccc1Cl	none
CN(C)C(=S)N=c1ssc(=S)n1Cc1cccnc1	HCV inh inconclusive (no result: Pf growth 48h, Pf growth 96h)
N#Cc1ccc(Oc2ccc(NC(=O)C3CC=CCC3C(=O)O)cc2)cc1 (stereo not given)	Pf growth 96h inconclusive
Cc1ccc2oc(Nc3nc(-c4ccccc4)cc(=O)[nH]3)nc2c1	Pf growth 48h inconclusive, Pf growth 96h 0.83µM
CCOC(=O)c1nc(-c2ccccc2)oc1N1CCOCC1	none
O=C(CN1CCOCC1)N1CCN(c2nnc(-c3ccccc3)c3ccccc23)CC1	none (no result: Pf growth 96h)
Cc1ccc(S(=O)(=O)CCN2CCC(n3cccc3)CC2)cc1	none
CCCNC(=O)N1CCN(Cc2ccco2)CC1	none
S=C(NCCN1CCOCC1)NC1CCCCC1	none
CN(Cc1ccccc1)C(=O)c1ccc([N+](=O)[O-])o1	Pf growth 48h 9.28µM, HCV inh inconclusive
